Source: ChEMBL document CHEMBL1157539, “Thousands of chemical starting points for antimalarial lead identification” (Nature, 2010)

These compounds were tested on HepG2 (assay: GSK_TCMDC: Percent inhibition of human HepG2 cell line. Test compounds present at 10uM.).
Format: functional

| SMILES | Inhibition [%] |
| --- | --- |
| CN(C)Cc1ccc(-c2ccc3c(Nc4ccc(Oc5ccccn5)cc4)ccnc3c2)o1 | 18 |
| Fc1cccc(Cl)c1-c1nc(NCCC(c2ccccc2)c2ccccc2)no1 | 4 |
| O=C(NOCCOc1ccccc1)c1ccccc1 | 0 |
| C=C[C@H]1CN2CC[C@H]1C[C@@H]2[C@@H](O)c1ccnc2ccc(OC)cc12 [QUINIDINE] | 0 |
| COc1ccc2nccc(N3CCC(SCCNS(=O)(=O)c4ccc5c(c4)OCCO5)C3)c2n1.Cl (stereo not given) | 36 |
| COc1ccc(NC(=O)c2ccc3[nH]c(-c4ccc(Cl)cc4)cc3c2)cc1OCCN(C)C | 32 |
| Cc1ccc(NC(=O)Nc2ccccc2F)cc1-c1ccc(C(=O)Nc2ccncc2)cc1 | 36 |
| O=C(NCC1CC1)C1CCN(C(c2ccccc2)c2nc3ccccc3s2)CC1 (stereo not given) | 0 |
| CCOc1cccc(C(=O)Nc2nonc2-c2ccc(OC)c(OC)c2)c1 | 11 |
| Fc1cccc(COc2ccc(Nc3ncnc4cc(/C=C/[C@@H]5CCCN5)sc34)cc2Cl)c1 | 17 |
| COc1cc(Nc2nccc(N3CCC(NS(=O)(=O)c4ccc(NC(C)=O)cc4)CC3)n2)cc(OC)c1OC | 0 |
| Br.Cc1cccc2c(CON3C(N)=NC(N)=NC3(C)C)cccc12 | 64 |
| CN(Cc1ccccc1)C1CCCN(c2cc(NC(=O)c3ccc(F)cc3)ccn2)C1.O=C(O)C(F)(F)F (stereo not given) | 7 |
| Cc1cc(N(C)C)nc(Nc2ccc(NS(=O)(=O)c3ccccc3)cc2)n1 | 0 |
| O=C(Nc1ccc(OC2CCN(Cc3ccsc3)C2)c(Cl)c1)c1ccc(F)cc1.O=C(O)C(F)(F)F (stereo not given) | 0 |
